Experimental data reported in PubChem BioAssay (NCATS).
Results filed as inconclusive are left out. Values without a mark were called inactive. The source made the active and inactive calls. Calls come from the whole dose curve; as a rule, active = well fitted curve in the direction sought with a large enough effect; inconclusive = small, poorly fitted or top-dose-only effect, or another doubt; inactive = no such curve, though single readings can be large; an effect the other way counts as inactive or inconclusive.

Experiments:
[1] = BET inhibitor-based combinations targeting novel dependencies in MECOM-rearranged (r) AML: SET-2 cell line (AID 2202231); settings: SET-2 AML cells viability, CellTiter-Glo luminescence, 48 h; viability: active compounds read low, concentration not given here; note: nearly all actives have a fitted effect of over 35% in size; note: potency is the fitted concentration of half-maximal effect;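 for viability: plate controls were DMSO treated cells for no effect and wells without cells for full effect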
In short: (§1)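 500 cells/well; 11-pt dose curve; 48 h, standard incubator; CellTiter-Glo luminescence after 15 min RT; DMSO/empty-well normalization; AUC plus Z-AUC (mean-centered within each line).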

[2] = BET inhibitor-based combinations targeting novel dependencies in MECOM-rearranged (r) AML: UCSD-AML1 cell line (AID 2202235); settings: UCSD-AML1 AML cells viability, CellTiter-Glo, 48 h; series mostly up to 46 µM; note: nearly all actives have a fitted effect of over 40% in size; note: potency is the fitted concentration of half-maximal effect
In short: (§2)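 Cells were plated at 500 per well and exposed to each drug across an 11-point dose range for 48 hr at standard incubator conditions. Viability was read by CellTiter-Glo luminescence, and activity was expressed as AUC and per-cell-line Z-transformed AUC.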

[3] = BET inhibitor-based combinations targeting novel dependencies in MECOM-rearranged (r) AML: MV-4-11 cell line (AID 2202233); settings: MV-4-11 AML viability, CellTiter-Glo luminescence, 48 h; series mostly up to 46 µM; note: nearly all actives have a fitted effect of over 45% in size; note: potency is the fitted concentration of half-maximal effect
In short: as §2

[4] = BET inhibitor-based combinations targeting novel dependencies in MECOM-rearranged (r) AML: HNT-34 cell line (AID 2202234); settings: HNT-34 AML viability, CellTiter-Glo luminescence, 48 h; series mostly up to 46 µM; note: nearly all actives have a fitted effect of over 35% in size; note: potency is the fitted concentration of half-maximal effect
In short: as §2

[5] = BET inhibitor-based combinations targeting novel dependencies in MECOM-rearranged (r) AML: AML-191 cell line (AID 2202236; note: nearly all actives have a fitted effect of over 35% in size; note: potency is the fitted concentration of half-maximal effect); settings: AML-191 viability, CellTiter-Glo luminescence, 48 h; series mostly up to 46 µM
In short: as §1

[6] = BET inhibitor-based combinations targeting novel dependencies in MECOM-rearranged (r) AML: OCI-AML3 cell line (AID 2202232); settings: CellTiter-Glo luminescence, 48 h; Potency: OCI-AML3 viability; series mostly up to 46 µM; note: nearly all actives have a fitted effect of over 35% in size; note: potency is the fitted concentration of half-maximal effect
In short: as §1

[7] = BET inhibitor-based combinations targeting novel dependencies in MECOM-rearranged (r) AML: AML-194 cell line (AID 2202237; note: nearly all actives have a fitted effect of over 40% in size; note: potency is the fitted concentration of half-maximal effect); settings: AML-194 (MECOM-r AML) viability, CellTiter-Glo, 48 h; series mostly up to 46 µM
In short: as §1

[8] = molecular target: Retinaldehyde dehydrogenase 3 (Homo sapiens) (UniProt P47895); test: qHTS for Inhibitors of the Aldehyde Dehydrogenase Family (ALDH1A3) Confirmatory screens (AID 2061311); settings: ALDH inhibition qHTS; series mostly up to 46 µM; note: potency is the fitted concentration of half-maximal effect; nearly all actives have a fitted effect of over 60% in size
[9] = molecular target: Aldehyde dehydrogenase 1A1 (Homo sapiens) (UniProt P00352); test: qHTS for Inhibitors of the Aldehyde Dehydrogenase Family (ALDH1A1) Confirmatory screens (AID 2061316); settings: ALDH inhibition qHTS; series mostly up to 47.3 µM; note: % is set by controls: 0 for no effect and ±100 for the full control effect; nearly all actives have a fitted effect of over 65% in size
[10] = molecular target: Retinaldehyde dehydrogenase 3 (Homo sapiens) (UniProt P47895); test: qHTS for Inhibitors of the Aldehyde Dehydrogenase Family (ALDH1A3) Primary screen (AID 2061315); settings: ALDH inhibition qHTS; series mostly up to 56 µM;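 note: plate controls were DMSO vehicle for no effect and reference inhibitor for full effect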

With `Nc1nccc(-c2ccc3noc(-c4ccc(Cl)cc4)c3c2)n1` the viability [1] was 88.8% and the Potency [2] was 20.9 µM (active).

In the case of `C#Cc1cccc(Nc2ncnc3cc(OCCOC)c(OCCO)cc23)c1`, the Potency [3] is reported as 2.63 µM (active), the Potency [4] is reported as 2.63 µM (active) and the Potency [2] is reported as 13.2 µM (active). For the same molecule, the Potency [5] was 16.6 µM (active).

For `Clc1ccccc1CN1CCc2sccc2C1`, the viability [1] was 111%, the Potency [6] was “inactive” and the Potency [4] was “inactive”. The Potency [2] was “inactive”, the Potency [5] was “inactive” and the Potency [7] was “inactive”.

With `CCOc1cc(N2CCC(O)CC2)ccc1Nc1ncc2c(n1)N(C1CCCC1)CCC(=O)N2C` the Potency [8] was 20.1 µM (active) and the Potency [9] was “inactive”.

For `COc1cc2ncnc(Nc3cc(Br)c(O)c(Br)c3)c2cc1OC`, the Potency [3] was 7.42 µM (active) and the Potency [4] was 18.6 µM (active).

With `N[C@@]1(C(=O)O)CS(=O)(=O)[C@H]2[C@H](C(=O)O)[C@H]21` the viability [1] was 114%, the Potency [6] was “inactive” and the Potency [3] was “inactive”. For the same molecule, the Potency [4] was “inactive”, the Potency [2] was “inactive” and the Potency [5] was “inactive”. For the same molecule, the Potency [7] was “inactive”.

In the case of `Cn1cncc1[C@@](N)(c1ccc(Cl)cc1)c1ccc2c(c1)c(-c1cccc(Cl)c1)cc(=O)n2C`, the Potency [4] is reported as 0.0021 µM (active).

With `CC(C)OC(=O)C(C(=O)OC(C)C)=C1SC=CS1` the viability [1] was 105%, the Potency [6] was “inactive” and the Potency [4] was “inactive”. For the same molecule, the Potency [5] was “inactive” and the Potency [7] was “inactive”.

In the case of `CCCCCCCCc1ccc(CCC(N)(CO)CO)cc1`, the Potency [1] is reported as 26.3 µM (active), the Potency [6] is reported as 13.2 µM (active) and the Potency [3] is reported as 14.8 µM (active). For the same molecule, the Potency [4] was 18.6 µM (active), the Potency [5] was 16.6 µM (active) and the Potency [7] was 14.8 µM (active).

For `COc1ccc(C2(O)c3c(ccc4c3OC(C)(CCC=C(C)C)C=C4)NC(=O)C2OC)cc1` (stereo not given), the Potency [10] was “inactive”.

For `CCCCC(=O)O[C@]1(C(=O)CO)[C@@H](C)C[C@H]2[C@@H]3CCC4=CC(=O)C=C[C@]4(C)[C@@]3(F)[C@@H](O)C[C@@]21C`, the viability [1] was 109%, the Potency [4] was 14.8 µM (active) and the Potency [2] was “inactive”. The Potency [5] was 0.0132 µM (active).
